Source: PubChem BioAssay (Tox21)
Inconclusive results are not listed. Active and inactive are the calls of the source. Unless noted, calls follow the shape of the dose curve; as a rule, active = well fitted curve in the direction sought with a large enough effect in the repeat runs; inconclusive = weak or mixed curves; inactive = no such curve, though single readings can be large; an effect the other way counts as inactive or inconclusive.

Columns and labels:
[1] = qHTS assay to identify small molecule antagonists of the estrogen related receptor signaling pathway with the pleiotropic PPARgamma coactivator (PGC) from Tox21 10K library - cell viability counter screen (AID 1224840; active = well fitted cell-killing curve with a large enough effect in the repeat runs, not every such curve was filed as active; also: nearly all actives have a fitted effect of over 40% in size)
Outline: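 Following seeding of 2,000 PGC/ERR cells/well and 6 hours' incubation, test compounds were delivered in DMSO. The plates then sat 17.5 hours at 37 C before a fluorogenic live-cell protease reagent (CellTiter-Fluor) was read after 30 min.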

[2] = qHTS assay to identify small molecule antagonists of the estrogen related receptor signaling pathway with the pleiotropic PPARgamma coactivator (PGC) from Tox21 10K library (AID 1224841; call rule not given here; also: series mostly up to about 92 µM; actives are mostly falling curves and most rising ones were filed inactive; nearly all actives have a fitted effect of over 50% in size)
Outline: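 qHTS antagonist format: PGC/ERR cells, 2k/well, compound in DMSO by pin transfer after 6 h attachment, 18 h treatment at 37 C, One-Glo luminescence read at 30 min.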

[3] = qHTS assay to identify small molecule agonists of the estrogen related receptor signaling pathway with the pleiotropic PPARgamma coactivator (PGC) from Tox21 10K library (AID 1224842); also: nearly all actives have a fitted effect of over 15% in size
Outline: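 PGC/ERR reporter cells (NTP line) were seeded 2,000 per well, rested 6 h at 37 C/5% CO2, then pin-dosed with compounds in DMSO for 18 h at 37 C; luciferase read by One-Glo luminescence after 30 min at room temperature.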

[4] = target: Thyrotropin receptor (Homo sapiens) (UniProt P16473); assay: qHTS assay to identify small molecule agonists of the thyroid stimulating hormone receptor (TSHR) signaling pathway (AID 1224843; calls by dose curve; also: nearly all actives have a fitted effect of over 45% in size)
Chain of Thyrotropin receptor (Homo sapiens) (P16473 whole entry, looked up): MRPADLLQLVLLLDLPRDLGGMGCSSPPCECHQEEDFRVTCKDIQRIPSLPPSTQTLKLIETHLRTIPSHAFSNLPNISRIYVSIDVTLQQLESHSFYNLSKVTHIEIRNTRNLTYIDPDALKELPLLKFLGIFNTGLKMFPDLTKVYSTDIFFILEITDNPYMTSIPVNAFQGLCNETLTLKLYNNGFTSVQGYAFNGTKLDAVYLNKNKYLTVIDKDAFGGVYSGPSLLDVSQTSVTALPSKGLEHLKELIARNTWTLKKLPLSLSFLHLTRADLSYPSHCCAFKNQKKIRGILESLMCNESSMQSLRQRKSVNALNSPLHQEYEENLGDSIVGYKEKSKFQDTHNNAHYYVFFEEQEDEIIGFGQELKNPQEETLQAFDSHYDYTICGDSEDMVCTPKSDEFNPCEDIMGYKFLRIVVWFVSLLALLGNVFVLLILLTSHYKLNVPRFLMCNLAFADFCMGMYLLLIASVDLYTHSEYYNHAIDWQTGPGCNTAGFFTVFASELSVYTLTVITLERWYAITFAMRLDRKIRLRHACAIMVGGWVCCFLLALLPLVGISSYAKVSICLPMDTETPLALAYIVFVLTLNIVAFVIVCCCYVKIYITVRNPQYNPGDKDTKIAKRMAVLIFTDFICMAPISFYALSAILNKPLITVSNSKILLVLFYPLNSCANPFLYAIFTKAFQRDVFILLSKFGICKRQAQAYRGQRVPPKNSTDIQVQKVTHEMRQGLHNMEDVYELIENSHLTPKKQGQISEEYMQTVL
Outline: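 Cell line HEK293 with TSHR; density 800/well. Exposure 30 min RT. Readout HTRF cAMP (cAMP-d2/anti-cAMP-cryptate), 1 h RT before reading.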

[5] = qHTS assay to identify small molecule agonists of the hypoxia (HIF-1) signaling pathway - cell viability counter screen (AID 1224844; calls by dose curve; also: nearly all actives have a fitted effect of over 50% in size)
Outline: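 Cells (HRE-bla ME-180, 2,000 per well) sat 5 hrs at 37C, got compound for 17 hrs, were read for CCF4-AM FRET, and were finally lysed with CellTiter-Glo for a 30 min room-temperature luminescence read.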

[6] = qHTS assay to identify small molecule agonists of H2AX (AID 1224845; active = well fitted activation curve with a large enough effect in the signal ratio in the repeat runs, not every such curve was filed as active; the % refers to the signal ratio)
Outline: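 Wild-type CHO-K1 cells plated overnight, then exposed 3 hr at 37C to compounds at 15 concentrations (0.76% DMSO). Lysed, then HTRF anti-pH2AX(S139)-cryptate/anti-H2AX-d2 detection after 24 hr at room temperature; emissions 665 and 620 nm.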

[7] = qHTS assay to identify small molecule agonists of the hypoxia (HIF-1) signaling pathway (AID 1224846; active = well fitted activation curve with a large enough effect in the signal ratio in the repeat runs, not every such curve was filed as active; the % refers to the signal ratio)
Outline: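 A low-serum medium (0.5% dialyzed FBS) holding 2,000 HRE-bla ME-180 cells per well is preincubated for 5 hrs, dosed with compounds by pintool, and kept a further 17 hrs at 37C, 5% CO2 before CCF4-AM FRET detection of beta-lactamase.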

[8] = qHTS assay to identify small molecule agonists of H2AX - cell viability counter screen (AID 1224847; calls by dose curve; also: top concentration of the series differs between compounds; nearly all actives have a fitted effect of over 30% in size)
Outline: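 Cells plated first: CHO-K1, 1000 per well in 10% FBS medium, incubated overnight at 37C. Then 15-point compound titration added (final DMSO 0.76%) for 3 hr. Finally CellTiter-Glo added and luminescence read.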

[9] = qHTS assay to identify small molecule antagonists of the estrogen related receptor (ERR) signaling pathway from Tox21 library (AID 1224848); also: nearly all actives have a fitted effect of over 50% in size
Outline: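 Screening used an ERR reporter line supplied by NTP, exposed for 18 h at 37 C to library compounds delivered in DMSO. Signal was luciferase luminescence developed with ONE-Glo at room temperature for 30 min.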

[10] = qHTS assay to identify small molecule agonists of the estrogen related receptor (ERR) signaling pathway from Tox21 library (AID 1224849; calls by dose curve; also: nearly all actives have a fitted effect of over 15% in size)
Outline: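 Screening used an NTP-provided ERR luciferase cell line. Compounds in DMSO were added 6 h after seeding and left 18 h at 37 C before a 30 min ONE-Glo step and luminescence reading.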

[11] = qHTS RealTime-Glo MT Cell Viability Assay in HepG2 cells - 24 hour (AID 1224867); also: nearly all actives have a fitted effect of over 50% in size
Outline: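 Luminescence read-out: viable HepG2 cells reduce a prosubstrate to a NanoLuc substrate, giving a signal proportional to live cell number. Reads taken at 0, 8, 16, 24, 32 and 40 h of compound exposure at 37 C.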

[12] = qHTS RealTime-Glo MT Cell Viability Assay in HEK293 cells - 32 hour (AID 1224868)
Outline: (§1)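 Nonlytic real-time viability readout: viable cells convert prosubstrate to NanoLuc substrate, giving luminescence proportional to live cell number. HEK293, 600 cells/well, compound added after 5 h, continuous culture at 37 C.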

[13] = A CellTox Green Cytotoxicity Assay to monitor cytotoxicity in HEK293 cells - 0 hour (AID 1224869); also: nearly all actives have a fitted effect of over 50% in size
Outline: (§2)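 Fluorescence intensity, read at 0, 8, 16, 24, 32 and 40 h of compound treatment, reflected dye binding to DNA of dead HEK293 cells; compounds (23 nL, DMSO) were added 5 h after plating cells with reagent.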

[14] = qHTS RealTime-Glo MT Cell Viability Assay in HepG2 cells - 40 hour (AID 1224870); also: nearly all actives have a fitted effect of over 50% in size
Outline: (§3)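 HepG2 cells mixed with RealTime-Glo MT reagents (NanoLuc plus cell-permeant prosubstrate) were seeded at 600 cells/well, incubated 5 h at 37 C/5% CO2, then pinned with compounds in DMSO; nonlytic luminescence tracked viability during 40 h treatment.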

[15] = A CellTox Green Cytotoxicity Assay to monitor cytotoxicity in HEK293 cells - 40 hour (AID 1224871); also: nearly all actives have a fitted effect of over 45% in size
Outline: as §2

[16] = qHTS RealTime-Glo MT Cell Viability Assay in HEK293 cells - 16 hour (AID 1224872)
Outline: as §1

[17] = qHTS RealTime-Glo MT Cell Viability Assay in HepG2 cells - 8 hour (AID 1224873); also: nearly all actives have a fitted effect of over 55% in size
Outline: as §3

[18] = qHTS RealTime-Glo MT Cell Viability Assay in HEK293 cells - 40 hour (AID 1224874); conditions: RealTime-Glo luminescence; max response: active compounds read low; also: nearly all actives have a fitted effect of over 50% in size
Outline: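 Viable HEK293 cells reduce a cell-permeant prosubstrate; the product diffuses out and is consumed by NanoLuc in the medium to give light. Compounds went in after a 5 h incubation and plates were read over the treatment course.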

[19] = A CellTox Green Cytotoxicity Assay to monitor cytotoxicity in HEK293 cells - 24 hour (AID 1224875); also: series mostly up to about 77 µM; nearly all actives have a fitted effect of over 45% in size
Outline: as §2

[20] = target: Nuclear receptor subfamily 1 group I member 3 (Homo sapiens) (UniProt Q14994); assay: qHTS assay to identify small molecule agonists of the constitutive androstane receptor (CAR) signaling pathway (AID 1224839);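 also: HepG2 cells stably carrying human CAR and a CYP2B6 luciferase reporter; series mostly up to about 92 µM; nearly all actives have a fitted effect of over 15% in size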
Chain of Nuclear receptor subfamily 1 group I member 3 (Homo sapiens) (Q14994 whole entry, looked up): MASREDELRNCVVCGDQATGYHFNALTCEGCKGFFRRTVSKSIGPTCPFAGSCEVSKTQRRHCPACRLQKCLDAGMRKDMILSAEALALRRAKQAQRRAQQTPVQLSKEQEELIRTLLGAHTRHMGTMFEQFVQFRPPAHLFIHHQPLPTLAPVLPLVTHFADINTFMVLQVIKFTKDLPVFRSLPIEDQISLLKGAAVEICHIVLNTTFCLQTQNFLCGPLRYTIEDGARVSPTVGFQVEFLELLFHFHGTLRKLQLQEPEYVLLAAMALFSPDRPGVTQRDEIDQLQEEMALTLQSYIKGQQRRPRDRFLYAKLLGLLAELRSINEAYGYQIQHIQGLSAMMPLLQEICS
Outline: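 HepG2-CYP2B6-hCAR cells, 2500/well, 4 h pre-incubation; compounds 15 conc.; PK11195 0.75 uM final; 24 h, 37 C/5% CO2; ONE-Glo luciferase read.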
% is scaled to controls: 0 for no effect and ±100 for the full control effect.

CCCCOC(=O)C(C)OC(=O)CCC (centres undefined)
inactive: outcome [1] | Potency [2] | outcome [3] | outcome [4] | outcome [5] | outcome [6] | outcome [7] | Potency [8] | Potency [9] | outcome [10] | outcome [11] | Potency [12] | Potency [13] | outcome [14] | Potency [15] | Potency [16] | outcome [17] | max response [18] 13% | Potency [19]

O=C(O)c1ccccc1C(=O)Nc1ccc(S(=O)(=O)Nc2nccs2)cc1
inactive: Potency [20] | outcome [5] | outcome [6] | Potency [8] | outcome [11] | Potency [12] | Potency [13] | outcome [14] | Potency [15] | Potency [16] | outcome [17] | max response [18] -1.33% | Potency [19]

CCOc1ccc(NC(=O)OC(C)C)cc1OCC
inactive: Potency [20] | outcome [1] | outcome [5] | outcome [6] | outcome [7] | outcome [11] | Potency [13] | outcome [14] | Potency [15] | Potency [16] | outcome [17]

CCCCCCCCCOCC1CO1 (centres undefined)
inactive: Potency [20] | outcome [3] | outcome [4] | outcome [5] | outcome [6] | Potency [8] | Potency [9] | outcome [10] | outcome [11] | Potency [12] | Potency [13] | outcome [14] | Potency [15] | Potency [16] | outcome [17] | Potency [19]

COc1cccc2sc(N)nc12
inactive: outcome [1] | Potency [2] | outcome [3] | outcome [4] | outcome [5] | outcome [6] | outcome [7] | Potency [9] | outcome [10] | outcome [11] | Potency [12] | Potency [13] | outcome [14] | Potency [15] | Potency [16] | outcome [17] | max response [18] -6.71%

COc1cc([N+](=O)[O-])ccc1N
inactive: Potency [20] | outcome [4] | outcome [5] | outcome [6] | outcome [7] | Potency [8] | outcome [11] | Potency [12] | Potency [13] | Potency [15] | Potency [16] | outcome [17] | max response [18] -15.5% | Potency [19]

Oc1ccccc1Cc1ccccc1O
inactive: outcome [1] | Potency [2] | outcome [3] | outcome [4] | outcome [5] | outcome [6] | outcome [7] | Potency [8] | Potency [9] | outcome [10] | outcome [11] | Potency [13] | outcome [14] | Potency [15] | outcome [17] | Potency [19]

O=C(O)/C=C/c1ccccc1
inactive: outcome [1] | Potency [2] | outcome [3] | outcome [4] | outcome [5] | outcome [6] | outcome [7] | Potency [9] | outcome [10] | outcome [11] | Potency [12] | Potency [13] | outcome [14] | Potency [15] | Potency [16] | outcome [17] | max response [18] -8.08%

CCCCCCCCC(=O)OCC
inactive: outcome [1] | Potency [2] | outcome [3] | outcome [4] | outcome [5] | outcome [6] | outcome [7] | Potency [8] | Potency [9] | outcome [10] | outcome [11] | Potency [12] | Potency [13] | outcome [14] | Potency [15] | Potency [16] | outcome [17] | max response [18] 9.15%

CCN(Cc1cccc(S(=O)(=O)O)c1)c1ccccc1
inactive: Potency [20] | outcome [4] | outcome [5] | outcome [6] | outcome [7] | Potency [8] | outcome [11] | Potency [12] | Potency [13] | outcome [14] | Potency [15] | Potency [16] | outcome [17] | max response [18] 0.413% | Potency [19]

FC(F)(F)c1ccc(Cl)cc1Cl
inactive: outcome [1] | Potency [2] | outcome [3] | outcome [4] | outcome [5] | outcome [6] | outcome [7] | Potency [8] | Potency [9] | outcome [10] | outcome [11] | Potency [12] | Potency [13] | outcome [14] | Potency [15] | Potency [16] | outcome [17] | max response [18] 6.78%

CN(C)CCCNCCC#N
inactive: Potency [20] | outcome [1] | outcome [5] | outcome [6] | Potency [8] | outcome [11] | Potency [12] | Potency [13] | outcome [14] | Potency [15] | Potency [16] | outcome [17] | max response [18] 6.65% | Potency [19]

CC(CC(=O)O)CC(C)(C)C (centres undefined)
inactive: Potency [20] | outcome [1] | outcome [5] | outcome [6] | Potency [8] | outcome [11] | Potency [12] | Potency [13] | Potency [15] | Potency [16] | outcome [17] | max response [18] -0.126% | Potency [19]

C[CH2][Ge]([Cl])([CH2]C)[CH2]C
inactive: outcome [1] | outcome [3] | outcome [4] | outcome [5] | outcome [6] | outcome [7] | Potency [9] | outcome [10] | outcome [11] | Potency [12] | Potency [13] | outcome [14] | Potency [15] | Potency [16] | outcome [17] | max response [18] 1.99% | Potency [19]

CCCOC(=O)CCCCC(=O)OCCC
inactive: outcome [1] | Potency [2] | outcome [3] | outcome [5] | outcome [6] | outcome [7] | Potency [8] | Potency [9] | outcome [10] | outcome [11] | Potency [12] | Potency [13] | Potency [15] | Potency [16] | outcome [17] | max response [18] -4.84%
